Measurements published in the supplement of paper PMC12339681.
Counter-ions that a name gives are not always drawn.

tested on: PBMC-derived induced microglia-like cells (piMGLC); assay: synaptosome phagocytic index relative to DMSO control (fraction of DMSO); higher = more phagocytosis; settings: concentration: 10 uM (2 uM for compounds listed in Table S2); pretreatment time: 24 h; assay time: 3 h
Experimental: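 PBMC-derived induced microglia-like cells (piMGLCs) in 96-well plates were pretreated for 24 h with CNS-penetrant library compounds (MedChemExpress HY-L028), mostly at 10 uM; Table S2 lists 9 compounds at 2 uM. pHrodo-Red-labelled human iPSC-neuron synaptosomes (3 ug/well) were then added for 3 h, and cells were fixed and imaged by confocal microscopy. Phagocytic index (synaptosome area / cell count, CellProfiler) is a mean over 3 replicate wells on different plates, normalized to the DMSO control. Compounds leaving <10% of DMSO cell count were marked toxic and given no value.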

With `O=C1CCc2ccc(OCCCCN3CCN(c4cccc(Cl)c4Cl)CC3)cc2N1` [Aripiprazole] as the compound, how does the synaptosome phagocytic index read?
The synaptosome phagocytic index was 0.885.

How did the synaptosome phagocytic index turn out when `Nc1nc2ccc(OC(F)(F)F)cc2s1` [Riluzole] was run?
The synaptosome phagocytic index was 0.991.

For `Cc1ccc(C(=O)NCCCCCC(=O)Nc2ccccc2N)cc1`, which synaptosome phagocytic index is on record?
The synaptosome phagocytic index was 0.694.

`Clc1cccc(Cl)c1NC1=NCCN1` [Clonidine_(hydrochloride)] was tested. Which synaptosome phagocytic index did it give?
The synaptosome phagocytic index was 0.898.

How did the synaptosome phagocytic index turn out when `NNC(=O)c1ccncc1` [Isoniazid] was run?
Its synaptosome phagocytic index is 1.01.

Which synaptosome phagocytic index does the source give for `C[C@@H]1CN(c2cccnc2F)C(=O)c2cc(COc3ccc(Cl)cn3)nn21` here?
The synaptosome phagocytic index was 1.13.

How did the synaptosome phagocytic index turn out when `C[C@@H](O[C@H]1OCCN(Cc2n[nH]c(=O)[nH]2)[C@H]1c1ccc(F)cc1)c1cc(C(F)(F)F)cc(C(F)(F)F)c1` [Aprepitant] was run?
Its synaptosome phagocytic index is 1.02.

With `Cc1nc(N)nc(N)c1-c1ccc(Cl)c(Cl)c1` [Metoprine] as the compound, how does the synaptosome phagocytic index read?
Its synaptosome phagocytic index is 1.25.

With `CN(C)C(=N)NC(=N)N` [Metformin] as the compound, how does the synaptosome phagocytic index read?
The synaptosome phagocytic index was 1.28.

For `OC1(CN2CCC(COc3noc4cccc(O[C@@H]5CCOC5)c34)CC2)CCOCC1`, which synaptosome phagocytic index is on record?
Its synaptosome phagocytic index is 0.793.

Which synaptosome phagocytic index does the source give for `CS(=O)(=O)OCCCCOS(C)(=O)=O` [Busulfan] here?
The synaptosome phagocytic index was 0.829.

Which synaptosome phagocytic index does the source give for `O=C(c1cc(Cc2n[nH]c(=O)c3ccccc23)ccc1F)N1CCN(C(=O)C2CC2)CC1` [Olaparib] here?
Its synaptosome phagocytic index is 0.997.

With `CNNCc1ccc(C(=O)NC(C)C)cc1` [Procarbazine_(Hydrochloride)] as the compound, how does the synaptosome phagocytic index read?
Its synaptosome phagocytic index is 1.1.

Which synaptosome phagocytic index does the source give for `CCCC(CCC)C(=O)O` [Valproic_acid] here?
Its synaptosome phagocytic index is 0.68.

`CN(C)C(=O)c1cc2cnc(Nc3ccc(N4CCNCC4)cn3)nc2n1C1CCCC1` [Ribociclib_succinate] was tested. Which synaptosome phagocytic index did it give?
The synaptosome phagocytic index was 0.592.

How did the synaptosome phagocytic index turn out when `C[C@]1(c2nc3c(C(N)=O)cccc3[nH]2)CCCN1` [Veliparib] was run?
The synaptosome phagocytic index was 0.721.

Which synaptosome phagocytic index does the source give for `CN(C)CCC[C@@]1(c2ccc(F)cc2)OCc2cc(C#N)ccc21` [Escitalopram_(oxalate)] here?
The synaptosome phagocytic index was 0.946.

For `CC(=O)[C@H]1CC[C@H]2[C@@H]3CC=C4C[C@@H](O)CC[C@]4(C)[C@H]3CC[C@]12C` [Pregnenolone], which synaptosome phagocytic index is on record?
Its synaptosome phagocytic index is 0.878.

`CC(C)OC(=O)NC1CCN(Cc2cc(Cl)c3cccnc3c2O)CC1` was tested. Which synaptosome phagocytic index did it give?
Its synaptosome phagocytic index is 0.609.

`CC(C)C[C@H](NC(=O)[C@H](CCCCN)NC(=O)[C@H](CO)NC(=O)[C@@H](N)CC(C)C)C(N)=O` [LSKL,_Inhibitor_of_Thrombospondin_(TSP-1)_(TFA)] was tested. Which synaptosome phagocytic index did it give?
Its synaptosome phagocytic index is 1.05.

How did the synaptosome phagocytic index turn out when `Nc1nc(Cl)nc2c1ncn2[C@H]1C[C@H](O)[C@@H](CO)O1` [Cladribine] was run?
Its synaptosome phagocytic index is 1.1.

For `COC1(c2sc3c(N4CCOCC4)nc(-c4cnc(N)nc4)nc3c2C)COC1`, which synaptosome phagocytic index is on record?
Its synaptosome phagocytic index is 0.384.

With `CCCCCCCCCC(=O)O` [Decanoic_acid] as the compound, how does the synaptosome phagocytic index read?
The synaptosome phagocytic index was 1.32.

With `Cn1cnc2c(F)c(Nc3ccc(Br)cc3Cl)c(C(=O)NOCCO)cc21` [Selumetinib] as the compound, how does the synaptosome phagocytic index read?
The synaptosome phagocytic index was 0.811.

How did the synaptosome phagocytic index turn out when `Nc1ccccc1NC(=O)c1ccc(CNC(=O)OCc2cccnc2)cc1` [Entinostat] was run?
The synaptosome phagocytic index was 0.753.

How did the synaptosome phagocytic index turn out when `OCCOCCN1CCN(C2=Nc3ccccc3Sc3ccccc32)CC1` [Quetiapine] was run?
Its synaptosome phagocytic index is 0.906.

For `CC(C)(C)c1cnc(CSc2cnc(NC(=O)C3CCNCC3)s2)o1`, which synaptosome phagocytic index is on record?
Its synaptosome phagocytic index is 0.572.

`CC(C)Cc1ccc(C(C)C(=O)O)cc1` (stereo not given) [Ibuprofen] was tested. Which synaptosome phagocytic index did it give?
The synaptosome phagocytic index was 0.74.

For `CC(C)c1ccc(NC(=O)c2c(-c3cc(F)ccc3F)ccnc2N2CC[C@H](F)C2)cn1` [Nav1.1_activator_1], which synaptosome phagocytic index is on record?
The synaptosome phagocytic index was 0.451.

Which synaptosome phagocytic index does the source give for `Cn1cc(-c2ccncc2)c(-c2ccc(OCc3ccc4ccccc4n3)cc2)n1` [Mardepodect_(hydrochloride)] here?
Its synaptosome phagocytic index is 0.503.

`S=c1nc[nH]c2nc[nH]c12` [6-Mercaptopurine] was tested. Which synaptosome phagocytic index did it give?
The synaptosome phagocytic index was 0.669.

How did the synaptosome phagocytic index turn out when `OC(Cn1cncn1)(Cn1cncn1)c1ccc(F)cc1F` [Fluconazole] was run?
Its synaptosome phagocytic index is 0.902.

How did the synaptosome phagocytic index turn out when `CC(=O)Nc1cccc(-n2c(=O)n(C3CC3)c(=O)c3c(Nc4ccc(I)cc4F)n(C)c(=O)c(C)c32)c1` [Trametinib] was run?
The synaptosome phagocytic index was 0.637.

How did the synaptosome phagocytic index turn out when `CC(C)c1nc(CN(C)C(=O)N[C@H](C(=O)N[C@@H](Cc2ccccc2)C[C@H](O)[C@H](Cc2ccccc2)NC(=O)OCc2cncs2)C(C)C)cs1` [Ritonavir] was run?
The synaptosome phagocytic index was 0.742.

How did the synaptosome phagocytic index turn out when `Cc1cc(NS(=O)(=O)c2ccc(N)cc2)no1` [Sulfamethoxazole] was run?
The synaptosome phagocytic index was 1.17.

How did the synaptosome phagocytic index turn out when `O=C(O)c1cc(/N=N/c2ccc(S(=O)(=O)Nc3ccccn3)cc2)ccc1O` [Sulfasalazine] was run?
Its synaptosome phagocytic index is 0.883.

How did the synaptosome phagocytic index turn out when `Oc1cc(-c2nc(-c3ccccc3)[nH]c2-c2ccncc2)ccc1Cl` was run?
The synaptosome phagocytic index was 0.229.

With `CC1(C)S[C@@H]2[C@H](NC(=O)[C@H](NC(=O)N3CCN(S(C)(=O)=O)C3=O)c3ccccc3)C(=O)N2[C@H]1C(=O)O` [Mezlocillin_(sodium)] as the compound, how does the synaptosome phagocytic index read?
The synaptosome phagocytic index was 0.977.

With `COc1cccc2c1C(=O)c1c(O)c3c(c(O)c1C2=O)C[C@@](O)(C(=O)CO)C[C@@H]3O[C@H]1C[C@H](N)[C@@H](O)[C@H](C)O1` [Epirubicin_(hydrochloride)] as the compound, how does the synaptosome phagocytic index read?
The synaptosome phagocytic index was 0.904.

With `C[C@H]1OC[C@]2(c3cc(NC(=O)c4cnc(C(F)F)cn4)ccc3F)N=C(N)SC[C@H]12` [Elenbecestat] as the compound, how does the synaptosome phagocytic index read?
Its synaptosome phagocytic index is 0.918.
